Measurements reported in PubChem BioAssay.
Records with an inconclusive call do not appear. Active and inactive are the calls of the source. Unless noted, no stated cut-off is given here; in the data, active means inhibition above about 80%; inactive means the rest.

Key:
[1] = viability loss in pontine glioma line – cell-based, JHH-DIPG-1, MIPE4.0, CellTiter-Glo, qHTS, dose response (AID 1347062; cut-off not given, nearly all actives have AC50 up to about 27 µM;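 on AC50: cells exposed to compound for two days before readout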); settings: JHH-DIPG-1 viability, CellTiter-Glo ATP luminescence
[2] = viability loss in pontine glioma line – cell-based, SU-DIPG-IV, MIPE4.0, CellTiter-Glo, qHTS, dose response (AID 1347063; cut-off not given, nearly all actives have AC50 up to about 30 µM;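 further: compound exposure lasted 48 hours before the viability readout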); settings: CellTiter-Glo ATP luminescence
[3] = growth inhibition of DIPG cells – cell-based, MIPE4.0 library, CellTiter-Glo luminescence, qHTS (AID 1347066; cut-off not given, nearly all actives have AC50 up to about 30 µM;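 further: cells exposed to compound for 48 hours before readout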); settings: SU-DIPG-VI viability, CellTiter-Glo ATP luminescence
[4] = growth inhibition of DIPG cells – cell-based, MIPE5.0 library, qHTS (AID 1347068; cut-off not given, nearly all actives have IC50 up to about 30 µM); settings: SU-DIPG-XXV viability
[5] = viability loss with induced miR-34 in A549 – imaging, A549 dox-inducible miR-34, nuclei and caspase counts, primary screen (AID 1347080;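 active means compounds whose cell count with miR-34 switched on is under 0.7 times the count with it off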); settings: A549 miR-34 inducible, Hoechst nuclei count, 48 h
[6] = viability loss in pontine glioma line – cell-based, SU-DIPG-XIII, MIPE5.0, CellTiter-Glo, qHTS, dose response (AID 1347064; cut-off not given, nearly all actives have AC50 up to about 23 µM;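 further: cells exposed to compound for 48 hours before the viability read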); settings: CellTiter-Glo ATP luminescence
[7] = viability loss in pontine glioma line – cell-based, SU-DIPG-XXV, MIPE5.0, CellTiter-Glo, qHTS, dose response (AID 1347065; cut-off not given, nearly all actives have AC50 up to about 26 µM;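 further: cells exposed to compound for 48 hours before ATP readout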); settings: CellTiter-Glo ATP luminescence
[8] = JHH-DIPG-1 glioma cell viability, MIPE5.0 library, CellTiter-Glo luminescence, qHTS (AID 1347067; cut-off not given, nearly all actives have AC50 up to about 26 µM;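 further: cells exposed to compound for 48 hours before readout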); settings: JHH-DIPG-1 glioma viability, CellTiter-Glo ATP luminescence
[9] = growth inhibition, single agent or in combination, cell-based, chromothripsis tumors, cisplatin or BGB combos (AID 1671449); settings: LFS_MB_P medulloblastoma cells;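 further: cells exposed for 96 hours; 0% = vehicle DMSO and 100% = killing by high DMSO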
[10] = growth inhibition, single agent and combos, cell-based, chromothripsis tumors, cisplatin or BGB combos (AID 1671450); settings: HDN33 neuroblastoma cells, stronger effect = higher value;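 further: cells exposed to compound for four days; 0% = vehicle DMSO and 100% = cell killing by high DMSO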
[11] = growth inhibition, single agents and combos, ICB984, cell-based, cisplatin or BGB combos, synergistic combos for chromothripsis tumors (AID 1671451; call rule not given here;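 further: cells exposed for 96 hours before readout; 0% = vehicle DMSO and 100% = killing by high DMSO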); settings: ICB984 medulloblastoma cells, drug combinations, stronger effect = higher value
[12] = growth inhibition, single agents and combos, HTB85, cell-based, BGB or cisplatin IC20 combos, synergistic combos for chromothripsis tumors (AID 1671453); settings: HTB85 osteosarcoma cells, drug combinations, stronger effect = higher value;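 further: cells exposed for 96 hours before readout; 0% = vehicle DMSO and 100% = high DMSO killing control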
[13] = growth inhibition, MDA-MB-436, cell-based, BGB or cisplatin combos, synergistic combos for chromothripsis tumors (AID 1671458; call rule not given here;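 further: cells exposed for 96 hours; 0% = vehicle DMSO and 100% = killing by high DMSO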); settings: MDA-MB-436 breast carcinoma growth inhibition, drug combinations, stronger effect = higher value
[14] = BT084 cell growth, single and combined drugs, ICGC_MB145, cisplatin and BGB IC40 combos (AID 1671461); settings: BT084 medulloblastoma cells, drug combinations, stronger effect = higher value;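 further: cells exposed to drugs for 96 hours; 0% = vehicle DMSO and 100% = high DMSO full killing control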
[15] = RCMB18 cell growth, single agent and combined, cisplatin and BGB IC40 combos (AID 1671462); settings: RCMB18 medulloblastoma cells, stronger effect = higher value;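 further: cells exposed to compound for four days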
[16] = CRL1545 cell growth, single agent and combined, cisplatin and BGB IC20 combos (AID 1671464); settings: CRL1545 osteosarcoma cells, stronger effect = higher value;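 further: cells exposed to compound for 96 hours before readout; 0% = vehicle DMSO and 100% = high DMSO killing control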
[17] = measured here: with BGB IC20 combination, at 0.5 µM
[18] = measured here: with cisplatin IC20 combination, at 0.5 µM

CN[C@@H]1[C@@H](O)[C@@H](O[C@@H]2[C@@H](O)[C@H](O[C@H]3O[C@H](CN)[C@@H](O)[C@H](O)[C@H]3O)[C@@H](N)C[C@H]2NC(=O)[C@@H](O)CN)OC[C@]1(C)O
outcome [1]: inactive | outcome [2]: inactive | outcome [3]: inactive

O=C(Nc1nc2ccccc2n1CCN1CCOCC1)c1cccc([N+](=O)[O-])c1
AC50 [1]: 14.8 µM (active) | AC50 [2]: 10.5 µM (active) | outcome [4]: inactive | fold change ([5]; stronger effect = lower value, cell number ratio, induced over uninduced): 0.827 (inactive) | fold change ([5]; measured here: relative caspase fold change +Dox/-Dox): 1.35 | cell count ([5]; measured here: total cells with miR-34 induction, stronger effect = lower value): 5540 | cell count ([5]; measured here: total cells without miR-34 induction): 6700

COc1ccc(C(=O)CC2(O)C(=O)Nc3c(Cl)ccc(Cl)c32)cc1 (stereo unspecified)
AC50 [1]: 6.62 µM (active) | AC50 [6]: 11.8 µM (active) | AC50 [7]: 4.17 µM (active) | outcome [3]: inactive | AC50 [8]: 2.63 µM (active) | inhibition ([9]; at 0.5 µM, stronger effect = higher value): -20.8% (inactive) | inhibition ([9]; measured here: combination with BGB IC20, at 0.005 µM): -14.2% | inhibition ([9]; measured here: combination with BGB IC40, at 0.005 µM): -20.5% | inhibition ([9]; measured here: combination with BGB IC40, at 0.05 µM): -14.8% | inhibition ([9]; measured here: combination with cisplatin, at 0.5 µM, stronger effect = higher value): -51.4% | inhibition ([9]; measured here: combination with cisplatin, at 5 µM, stronger effect = higher value): 10.7% | inhibition ([10]; BGB combo, at 5 µM): 63.6% | inhibition ([10]; at 0.5 µM): 28.4% (inactive) | inhibition ([10]; cisplatin combo, at 5 µM): 59.7% | inhibition [10, 17]: 21.3% | inhibition [10, 18]: 16% | inhibition ([10]; single agent, at 5 µM): 93.1% | inhibition ([11]; BGB IC20 combo, at 0.005 µM): -4.85% | inhibition ([11]; BGB IC40 combo, at 0.005 µM): -25.9% | inhibition ([11]; BGB IC40 combo, at 0.05 µM): 11.3% | inhibition ([11]; at 0.5 µM): -24.6% (inactive) | inhibition ([11]; cisplatin combo, at 0.05 µM): 8.85% | inhibition ([11]; cisplatin combo, at 0.5 µM): -32.2% | inhibition ([11]; cisplatin combo, at 5 µM): -25.3% | inhibition ([11]; measured here: 5 uM single agent, at 5 µM): -28.8% | inhibition ([12]; at 0.5 µM): 33.2% (inactive) | inhibition ([12]; measured here: with BGB IC20, at 0.5 µM): 33.1% | inhibition ([12]; measured here: with BGB IC20, at 5 µM): 64.4% | inhibition ([12]; measured here: with cisplatin IC20, at 0.5 µM): 11.7% | inhibition ([12]; measured here: with cisplatin IC20, at 5 µM): 63.8% | inhibition ([12]; single agent, at 5 µM): 88.4% | inhibition ([13]; at 0.5 µM): 2.68% (inactive) | inhibition ([13]; measured here: BGB combination, at 0.5 µM): -5.4% | inhibition ([13]; measured here: BGB combination, at 5 µM): 40.2% | inhibition ([13]; measured here: cisplatin combination, at 0.5 µM): -2.19% | inhibition ([13]; measured here: cisplatin combination, at 5 µM): 64.3% | inhibition ([14]; at 0.5 µM): -18.2% (inactive) | inhibition ([14]; cisplatin combination, at 0.5 µM): 1.77% | inhibition ([14]; cisplatin combination, at 5 µM): 10.6% | inhibition ([14]; measured here: BGB IC40 combination 0.05 uM, at 0.05 µM): 2.03% | inhibition ([14]; single agent, at 5 µM): 40.8% | inhibition ([15]; at 0.5 µM): -4.73% (inactive) | inhibition ([15]; cisplatin combo, at 5 µM): 26.4% | inhibition ([15]; measured here: BGB IC40 combination, at 0.05 µM): -41.1% | inhibition ([15]; measured here: combination with cisplatin, at 0.5 µM): 6.7% | inhibition ([15]; single agent, at 5 µM): 24.9% | inhibition ([16]; at 0.5 µM): 0.14% (inactive) | inhibition [16, 17]: 16.2% | inhibition [16, 18]: -10.3% | inhibition ([16]; single agent, at 0.05 µM): -6.9% | inhibition ([16]; single agent, at 5 µM): 77.7%
